From PubChem
Shown are actives, neighbours in structure and some others; about 0.4% of the full set was active somewhere.
Cdc42 wt – modulators of GTP binding to wildtype Cdc42, primary screen, biochemical, multiplex bead flow cytometry, Bodipy-GTP. Cell division control protein 42 homolog (Homo sapiens), P60953. GST-Cdc42 beads; actives lie on both sides. percent activity (GTP binding), % at 10 µM. hit rate 0.2% among 190,000;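 active = percent activity GTP binding at least 20 points away from the 100% baseline, either down as inhibitor or up as activator; inconclusive = compound flagged as likely green fluorescent from well-wide comparison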;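 also: median bead fluorescence of bound Bodipy-FL-GTP at 100 nM; 0% = excess unlabeled GTP control and 100% = no compound control; below 100% means less GTP binding so inhibitor and above means activator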
Target sequence (P60953 whole entry, looked up): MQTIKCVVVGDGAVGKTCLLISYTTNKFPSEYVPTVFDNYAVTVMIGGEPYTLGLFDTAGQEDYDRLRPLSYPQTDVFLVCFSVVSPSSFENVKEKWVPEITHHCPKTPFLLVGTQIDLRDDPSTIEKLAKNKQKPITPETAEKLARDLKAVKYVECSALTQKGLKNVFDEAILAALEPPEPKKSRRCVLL
Rab2A wt mod – modulators of GTP binding to Rab2A wildtype, primary screen, biochemical, dog, bead-based flow cytometry, multiplex; GST-Rab2 wt beads, Bodipy-GTP binding; Ras-related protein Rab-2A (Canis lupus familiaris), P61105; hit rate 0.19% among 190,000; GTP binding activity, % at 10 µM;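 active = GTP binding activity at least 20 points away from 100%, either lowered or raised; inconclusive = signal likely due to the compound's own green fluorescence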;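 also: 0% = beads with excess unlabeled GTP and 100% = no-compound control corrected for plate trend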
HRas wt GTP – modulators of GTP binding to HRas wildtype, primary screen, biochemical, bead-based flow cytometry, multiplex; GTP binding activity, % at 10 µM; GST-Ras wt beads, Bodipy-FL-GTP binding; actives lie on both sides; hit rate 0.14% among 190,000;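 active = GTP binding activity at least 20% away from the 100% baseline, either lowered as inhibitor or raised as activator; inconclusive = flagged as likely green fluorescent, judged across all proteins in the well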;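 also: 0% = unlabeled GTP competition control and 100% = no-compound control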
Target sequence (P01112 whole entry, looked up): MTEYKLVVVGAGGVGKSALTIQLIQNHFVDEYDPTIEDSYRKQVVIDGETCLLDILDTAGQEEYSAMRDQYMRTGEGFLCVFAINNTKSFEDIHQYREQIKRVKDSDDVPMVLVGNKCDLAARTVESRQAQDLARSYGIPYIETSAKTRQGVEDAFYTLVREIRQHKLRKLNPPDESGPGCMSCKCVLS
Rac1 mut GTP – GTP binding modulators of activated mutant Rac1, primary screen, biochemical, bead-based flow cytometry, multiplex, fluorescent GTP. hit rate 0.11% among 190,000. percent activity (GTP binding), % at 10 µM. GST-Rac1 activated beads; actives lie on both sides; 100% means binding = to untreated wells. Ras-related C3 botulinum toxin substrate 1 (Homo sapiens), P63000;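 active = GTP binding at least 20 percentage points away from the 100% baseline, in either direction, so actives lie on both sides; inconclusive = Compound likely fluorescent itself, or too few beads counted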
Rab7 wt modul – modulators of GTP binding to Rab7, primary screen, biochemical, wildtype, multiplex bead flow cytometry; GST-Rab7 beads, fluorescent GTP binding; actives lie on both sides; untreated = 100%, excess cold GTP = 0%; GTP binding activity (percent of control), % at 10 µM; hit rate 0.055% among 190,000; AID 758, 2007;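 active = fluorescent GTP binding to Rab7 beads changed by at least 20 points from the 100% baseline, either direction, mostly lower; inconclusive = compound itself probably fluorescent, or too few beads counted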;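 also: median green fluorescence of bound Bodipy-FL-GTP per Rab7 bead population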
Rac1 wt modul – wildtype Rac1 GTP binding modulators, primary screen, biochemical, GST-Rac1 beads, flow cytometry, multiplex; Ras-related C3 botulinum toxin substrate 1 (Homo sapiens), P63000; fluorescent GTP binding; actives lie on both sides; 0 = cold GTP competed, 100 = untreated; GTP binding activity (% of control), % at 10 µM; hit rate 0.27% among 190,000;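 active = GTP binding activity at least 20 points away from the 100% control level, either lower or higher; inconclusive = compound flagged as likely green fluorescent, judged across all proteins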
The depositor's hits bear a star; ? = inconclusive; nt = no result given; [ ] = another dose, or the depositor's remark.

SMILES	Cdc42 wt	Rab2A wt mod	HRas wt GTP	Rac1 mut GTP	Rab7 wt modul	Rac1 wt modul
CCc1cc(C(=O)N2CCCC(CNS(=O)(=O)c3cccs3)C2)n(C)n1 (centres undefined)	95	95	95	95	96	97
COCc1nnc(NC(=O)c2cc(OC)c(OC)cc2[N+](=O)[O-])s1	101	101	98	99	100	99
CC(=O)NC(Cc1ccccc1C)C(=O)NC1CCN(c2ncccc2[N+](=O)[O-])CC1 (centres undefined)	105	100	102	101	104	106
CC(=O)Nc1ccc(Nc2ccc3nonc3c2[N+](=O)[O-])cc1	95	93	95	95	94	98
COc1cc(SC#N)ccc1N=Cc1c(C)[nH]n(-c2ccc(Cl)cc2)c1=O	95	90	94	96	97	93
COC(=O)c1c(N2C(=O)[C@H]3[C@@H](C2=O)[C@]2(C(=O)Nc4c(C)cc(C)cc42)N2CCC[C@@H]32)sc(C)c1C	111	126*[activator]	120*[activator]	107	121*[activator]	115
COC(=O)c1cccc(NC(=O)c2nn(C)c(=O)c3ccccc23)c1	73*	79*	77*	81	92	72*
CC(=O)Nc1ccc(N2C(=O)c3ccc(C(=O)Nc4nnc(SCc5ccc(F)cc5)s4)cc3C2=O)cc1	97	97	73*	93	94	99
Clc1ccccc1-c1ccc(/C=N/Nc2nncc(-c3ccccc3)n2)o1	84	85	91	86	97	79*
COc1cc2c(cc1OC)-c1cc(NC3CCCCCCC3)nc(=O)n1CC2	77*	80	77*	88	91	89
O=C(O)COc1ccccc1/C=N/NC(=O)c1cccc(S(=O)(=O)Nc2cccc(Cl)c2)c1	82	82	87	82	94	75*
O=C(CNC(=S)N(Cc1ccccc1F)C1CCCCC1)NCC1CCCO1 (centres undefined)	97	97	100	98	101	101
CCOC(=O)N1CCN(/C=C(\C#N)c2nc3ccccc3s2)CC1	114	129*[activator]	121*[activator]	118	120*[activator]	124*[activator]
O=C1/C(=C\c2cccnc2)Sc2ccccc21	72*	89	90	88	90	84
Cc1ccccc1-c1nnc(NC(=O)c2ccc(N3C(=O)CCC3=O)cc2)s1	109	106	106	104	104	130*[activator]
Cn1c(Cn2c(=O)sc3ccccc32)nnc1SCC(=O)NCCc1ccccc1	101	100	100	98	103	103
O=C(Oc1coc(CSc2ncccn2)cc1=O)c1cccs1	97	96	96	94	95	95
Nc1[nH]n2c(=O)cc(-c3ccccc3)nc2c1N=Nc1ccccc1	95	94	95	94	97	98
C=CCn1c(-c2csc(-c3ccc(Cl)cc3)n2)n[nH]c1=S	116	112	110	101	105	120*[activator]
CCOc1ccccc1NC(=O)CSc1nnc2ccc(-c3ccncc3)nn12	95	99	98	97	103	99
O=C(COC(=O)c1cccc(C(=O)OCC(=O)NC2CC2)n1)NC1CC1	96	95	96	98	94	99
O=C(O)CC/C(=C\c1ccc(N2CCOCC2)c([N+](=O)[O-])c1)c1nc2ccccc2s1	71*	74*	77*	72*	80	82
Cc1cc(-c2n[nH]c(=S)n2/N=C/C(Cl)=C/c2ccccc2)n[nH]1	92	85	77*	85	77*	85
CCOc1ccccc1NC(=O)CSc1ccc2nnc(-c3cccnc3)n2n1	65*	64*	69*	76*	83	58*
CC(=O)Nc1ccc(NC(=O)c2ccccc2C)cc1	103	102	102	101	102	105
Cc1ccc(S(=O)(=O)c2cc3c(=O)n4ccccc4nc3n(C)c2=N)cc1	82	78*	79*	91	93	93
